“And” between values parts separate entries of the source, which are not always exact repeats. Equal values may be shown once. Records with an inconclusive call do not appear. The source made the active and inactive calls. Unless noted, the call rests on the fitted dose curve; in most records, active means well fitted curve in the direction sought with a large enough effect in the repeat runs; inconclusive means weak or mixed curves; inactive means no such curve, though single readings can be large; an effect the other way counts as inactive or inconclusive.
Legend:
[1] = qHTS assay for small molecules that induce genotoxicity in human embryonic kidney cells expressing luciferase-tagged ATAD5 (AID 651632); further: nearly all actives have a fitted effect of over 15% in size
Procedure, shortened: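 Concentration-response screen for ATAD5 upregulation in HEK293T luciferase reporter cells; 16 hr treatment at 37C, then luminescence after 30 min with Amplite at room temperature.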

[2] = qHTS assay for small molecule agonists of the p53 signaling pathway - cell viability (AID 651633; calls by dose curve;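 further: p53RE-bla HCT reporter cells with a stable beta-lactamase p53 reporter; series mostly up to about 83 µM; nearly all actives have a fitted effect of over 30% in size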)
Procedure, shortened: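 Viability counter-read: CellTiter-Glo luminescence (30 min, room temperature) in the same p53RE-bla plates. These plates had been exposed to compounds for 16 h at 37 C.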

[3] = qHTS assay for small molecules that induce genotoxicity in human embryonic kidney cells expressing luciferase-tagged ATAD5 - cell viability (AID 651634; calls by dose curve; further: nearly all actives have a fitted effect of over 25% in size)
Procedure, shortened: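 15.5 hr compound or vehicle exposure of HEK293T cells expressing luciferase-tagged ATAD5 at 37C; live-cell protease activity is read by fluorescence after 30 min of CellTiter-Fluor.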

[4] = qHTS assay for small molecule disruptors of the mitochondrial membrane potential - cell viability (AID 720634; calls by dose curve;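 further: human HepG2 liver cancer cells; series mostly up to about 83 µM; nearly all actives have a fitted effect of over 20% in size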)
Procedure, shortened: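 In this qHTS format, HepG2 cells plated overnight were pinned with compound, incubated 1 hr, and assayed for ATP luminescence with CellTiter-Glo after m-MPI dye addition.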

[5] = qHTS assay for small molecule disruptors of the mitochondrial membrane potential (AID 720635)
Procedure, shortened: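 Mitochondrial membrane potential tracked with Mito-MPS dye, red aggregates (ex 540/em 590 nm) against green monomers (ex 490/em 535 nm). Compound treatment 1 hr at 37C, dye 30 min in HepG2.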

[6] = qHTS assay to test for compound auto fluorescence at 590 nm (red) in HepG2 cells (AID 720674)
Procedure, shortened: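 We screened compounds on adherent HepG2 cells, incubating them for an hour at 37 C in 5% CO2 before reading emission at 590 nm under 540 nm excitation; values reflect equivalence to Rose Bengal sodium fluorescence.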

[7] = qHTS assay to test for compound auto fluorescence at 535 nm (green) in HepG2 cells (AID 720675)
[8] = qHTS assay to test for compound auto fluorescence at 460 nm (blue) in HEK293 cells (AID 720678)
Procedure, shortened: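 HEK293, 2,000 cells/well, 10% dialyzed FBS; attach 4-5 hr 37C; pin compound or DMSO; o/n 37C/5% CO2; fluorescence 405/460 nm; triamterene-equivalent units.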

[9] = qHTS assay to test for compound auto fluorescence at 535 nm (green) in HEK293 cells (AID 720680)
[10] = qHTS assay to test for compound auto fluorescence at 535 nm (green) in HEK293 cell free culture (AID 720682)
Procedure, shortened: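 Each library compound, or DMSO control, is added by pintool to medium alone, comprising DMEM and 10% FBS. Emission at 535 nm following 485 nm excitation is quantified against fluorescein.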

[11] = qHTS assay to test for compound auto fluorescence at 590 nm (red) in HEK293 cell free culture (AID 720683)
Procedure, shortened: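 Red-channel autofluorescence of compounds in culture medium (DMEM, 10% FBS), no cells, measured at 540/590 nm. Rose Bengal sodium is the reference fluorophore for equivalence.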

[12] = qHTS assay to test for compound auto fluorescence at 590 nm (red) in HepG2 cell free culture (AID 720684)
Procedure, shortened: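 No cells present: MEM + 10% FBS only. Compound pinned in, red label read (540/590 nm). Activity = fluorescence equivalent to Rose Bengal sodium.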

[13] = qHTS assay to test for compound auto fluorescence at 460 nm (blue) in HepG2 cell free culture (AID 720685)
Procedure, shortened: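 Cell-free plates of MEM plus 10% FBS received 23 nL compound or DMSO vehicle; blue-channel (405/460 nm) intensity scored against triamterene as reference fluorophore.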

[14] = qHTS assay to test for compound auto fluorescence at 535 nm (green) in HepG2 cell free culture (AID 720686)
[15] = qHTS assay to test for compound auto fluorescence at 460 nm (blue) in HepG2 cells (AID 720687)
Procedure, shortened: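 Blue-channel autofluorescence (Ex/Em 405/460 nm, triamterene-equivalent) was measured after 1 hr compound exposure at 37 C, 5% CO2. Cells were HepG2, plated overnight at 37 C in MEM plus 10% FBS.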

[16] = biological target: Glucocorticoid receptor (Homo sapiens) (UniProt P04150); test: qHTS assay to identify small molecule agonists of the glucocorticoid receptor (GR) signaling pathway (AID 720691; active means well fitted activation curve with a large enough effect in the signal ratio in the repeat runs, not every such curve was filed as active; the % refers to the signal ratio)
Procedure, shortened: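 Measures GR pathway activation through a GRE-beta-lactamase reporter stably integrated in HeLa cells, with 18 h compound treatment at 37 C and fluorescence detection using a FRET substrate.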

[17] = biological target: Glucocorticoid receptor (Homo sapiens) (UniProt P04150); test: qHTS assay to identify small molecule antagonists of the glucocorticoid receptor (GR) signaling pathway (AID 720692; active means well fitted inhibition curve with a large enough effect in the signal ratio in the repeat runs, not every such curve was filed as active; the % refers to the signal ratio)
Procedure, shortened: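 Tox21 10K library screened in concentration-response for blockade of dexamethasone (5 nM final)-induced GRE-bla reporter activity in HeLa cells; 18 h treatment, fluorescence read.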

[18] = qHTS assay for identifying genotoxic compounds that show differential cytotoxicity against isogenic chicken DT40 cell lines with known DNA damage response pathways - wild type cell line (AID 743012); further: nearly all actives have a fitted effect of over 60% in size
Procedure, shortened: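 Endpoint: CellTiter-Glo luminescence, 30 min RT. Cells: wild type DT40, 300/well. Exposure: compounds in DMSO, 40 h, 37 C/5% CO2, after ~0.5 h pre-incubation.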

[19] = qHTS assay for identifying genotoxic compounds that show differential cytotoxicity against isogenic chicken DT40 cell lines with known DNA damage response pathways - Rev3 mutant cell line (AID 743014); further: nearly all actives have a fitted effect of over 55% in size
[20] = qHTS assay to identify small molecule antagonists of the androgen receptor (AR) signaling pathway - cell viability counter screen (AID 743033; further: nearly all actives have a fitted effect of over 45% in size)
[21] = qHTS assay to identify small molecule antagonists of the androgen receptor (AR) signaling pathway using the MDA cell line - cell viability counter screen (AID 743041; further: nearly all actives have a fitted effect of over 45% in size)
Procedure, shortened: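 Using the breast carcinoma line MDA-kb2 AR-luc, test chemicals were co-incubated with R1881 for 16 h; CellTiter-Fluor reagent, added at 15.5 h, provided a fluorescence measure of live cells.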

[22] = qHTS assay to identify small molecule antagonists of the thyroid receptor (TR) signaling pathway - cell viability counter screen (AID 743064); further: nearly all actives have a fitted effect of over 50% in size
Procedure, shortened: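 CellTiter-Fluor readout, 30 min at 37 °C/5% CO2, following 23.5 h incubation of GH3.TRE-Luc cells with test compound and 1 nM T3 (final).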

[23] = biological target: Estrogen receptor (Homo sapiens) (UniProt P03372); test: qHTS assay to identify small molecule antagonists of the estrogen receptor alpha (ER-alpha) signaling pathway (AID 743069; active means well fitted curve in the direction sought with a large enough effect in the signal ratio in the repeat runs, not every such curve was filed as active; the % refers to the signal ratio)
Procedure, shortened: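 Fluorescence intensity from a beta-lactamase FRET substrate served as the read-out. Cells: HEK293 with stably integrated ER-alpha-UAS-bla reporter. Agonist 17beta-estradiol was co-added with compounds; incubation 18 hr at 37C, substrate 2 hr at room temperature.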

[24] = qHTS assay to identify small molecule antagonists of the estrogen receptor alpha (ER-alpha) signaling pathway - cell viability counter screen (AID 743074; calls by dose curve; further: nearly all actives have a fitted effect of over 45% in size)
[25] = biological target: Estrogen receptor (Homo sapiens) (UniProt P03372); test: qHTS assay to identify small molecule agonists of the estrogen receptor alpha (ER-alpha) signaling pathway (AID 743075; calls by dose curve)
[26] = biological target: Estrogen receptor (Homo sapiens) (UniProt P03372); test: qHTS assay to identify small molecule agonists of the estrogen receptor alpha (ER-alpha) signaling pathway using the BG1 cell line (AID 743079); further: nearly all actives have a fitted effect of over 20% in size
[27] = qHTS assay to identify small molecule antagonists of the estrogen receptor alpha (ER-alpha) signaling pathway using the BG1 cell line (AID 743080; calls by dose curve;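 further: BG1 cells stimulated with 17beta-estradiol alongside compound; series mostly up to about 70 µM; nearly all actives have a fitted effect of over 25% in size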)
Procedure, shortened: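 BG1Luc4E2, endogenous ER-alpha, 4xERE-luc; 5 d charcoal-stripped FBS, phenol red free; 24 h plating; cpd + 17beta-estradiol 21.5 h, 37 C/5% CO2; CellTiter-Fluor viability 30 min, then ONE-Glo luciferase 30 min RT.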

[28] = qHTS assay to identify small molecule antagonists of the estrogen receptor alpha (ER-alpha) signaling pathway using the BG1 cell line - cell viability counter screen (AID 743081);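 further: compound given together with 17beta-estradiol as the ER stimulus; series mostly up to about 70 µM; nearly all actives have a fitted effect of over 45% in size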
[29] = biological target: Aromatase (Homo sapiens) (UniProt P11511); test: qHTS assay to identify aromatase inhibitors (AID 743083); further: series mostly up to about 70 µM; nearly all actives have a fitted effect of over 55% in size
[30] = qHTS assay to identify aromatase inhibitors - cell viability counter screen (AID 743084);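 further: cells stimulated with testosterone during compound exposure; nearly all actives have a fitted effect of over 55% in size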
[31] = biological target: Aryl hydrocarbon receptor (Homo sapiens) (UniProt P35869); test: qHTS assay to identify small molecule that activate the aryl hydrocarbon receptor (AhR) signaling pathway (AID 743085);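 further: HG2L7.5c1 human HepG2 liver cells with stably integrated DRE-driven firefly reporter; series mostly up to about 70 µM; nearly all actives have a fitted effect of over 15% in size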
Procedure, shortened: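 Stably transfected human liver carcinoma cells (HG2L7.5c1; 20 DRE-firefly luciferase) were incubated 5 h, dosed, and kept 24 h at 37C. Agonism was scored from increased luciferase luminescence.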

[32] = qHTS assay to identify small molecule that activate the aryl hydrocarbon receptor (AhR) signaling pathway - cell viability counter screen (AID 743086)
Procedure, shortened: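 Cytotoxicity counter screen: CellTiter-Fluor signal (30 min, 37 C) in 4000 HepG2 cells/well carrying the DRE-luciferase reporter, following 24 h compound exposure at 37 C.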

[33] = biological target: Peroxisome proliferator-activated receptor gamma (Homo sapiens) (UniProt P37231); test: qHTS assay to identify small molecule agonists of the peroxisome proliferator-activated receptor gamma (PPARg) signaling pathway (AID 743094; active means well fitted activation curve with a large enough effect in the signal ratio in the repeat runs, not every such curve was filed as active; the % refers to the signal ratio)
Procedure, shortened: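 Fluorescence-based beta-lactamase readout in HEK293H PPARg UAS-bla cells after 17 h compound exposure (37C) and 1 h B/G FRET substrate incubation at room temperature.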

[34] = qHTS assay to identify small molecule phospholipidosis (PLD) inducers (AID 1259344; active means well fitted curve in the direction sought with a large enough effect; an effect the other way counts as inactive or inconclusive)
Procedure, shortened: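 Accumulated phospholipid, stained red by LipidTOX during 24 h compound treatment of HepG2 cells at 37 C, is quantified from images as pit number and intensity, normalised per cell using Hoechst-stained nuclei.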

[35] = biological target: Nuclear receptor subfamily 1 group I member 2 (Rattus norvegicus) (UniProt Q9R1A7); test: Rat pregnane X receptor (rPXR) activation by small molecules, qHTS assay (AID 1346983); settings: rPXR luciferase reporter cells, One-Glo luminescence, 24 h; max activation: stronger effect = higher value; further: nearly all actives have a fitted effect of over 20% in size
Procedure, shortened: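 Luminescent readout (One-Glo luciferase, 30 min room temperature) followed 24 hr compound treatment at 37 C of rPXR cells plated 2,000 per well and preincubated 5hr; qHTS format with compounds delivered in DMSO.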

[36] = biological target: Nuclear receptor subfamily 1 group I member 2 (Homo sapiens) (UniProt O75469); test: CYP3A4 induction through human pregnane X receptor (PXR) by small molecules, qHTS assay (AID 1346984); further: nearly all actives have a fitted effect of over 40% in size
Procedure, shortened: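 After 24 h at 37C with compound, DPX-2 cells (HepG2, co-transfected PXR response element and CYP3A4 promoter-luciferase) got 3uM final P450-Glo Luciferin-IPA for 3 h; One-Glo luminescence followed.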

[37] = biological target: Nuclear receptor subfamily 1 group I member 2 (Homo sapiens) (UniProt O75469); test: Human pregnane X receptor (PXR) activation by small molecules, qHTS assay (AID 1346985); further: nearly all actives have a fitted effect of over 40% in size
Procedure, shortened: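 DPX-2 cells (HepG2 co-transfected with a PXR response element and a CYP3A4-promoter luciferase construct) were seeded at 2,000 per well, rested 5 hr at 37C, then exposed to DMSO-dissolved compounds for 24 hr. Activation was read as luciferase luminescence.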
On the % scale 0 is the no-effect control and ±100 the full control effect.

Sequence of Glucocorticoid receptor (Homo sapiens) (P04150 whole entry, looked up): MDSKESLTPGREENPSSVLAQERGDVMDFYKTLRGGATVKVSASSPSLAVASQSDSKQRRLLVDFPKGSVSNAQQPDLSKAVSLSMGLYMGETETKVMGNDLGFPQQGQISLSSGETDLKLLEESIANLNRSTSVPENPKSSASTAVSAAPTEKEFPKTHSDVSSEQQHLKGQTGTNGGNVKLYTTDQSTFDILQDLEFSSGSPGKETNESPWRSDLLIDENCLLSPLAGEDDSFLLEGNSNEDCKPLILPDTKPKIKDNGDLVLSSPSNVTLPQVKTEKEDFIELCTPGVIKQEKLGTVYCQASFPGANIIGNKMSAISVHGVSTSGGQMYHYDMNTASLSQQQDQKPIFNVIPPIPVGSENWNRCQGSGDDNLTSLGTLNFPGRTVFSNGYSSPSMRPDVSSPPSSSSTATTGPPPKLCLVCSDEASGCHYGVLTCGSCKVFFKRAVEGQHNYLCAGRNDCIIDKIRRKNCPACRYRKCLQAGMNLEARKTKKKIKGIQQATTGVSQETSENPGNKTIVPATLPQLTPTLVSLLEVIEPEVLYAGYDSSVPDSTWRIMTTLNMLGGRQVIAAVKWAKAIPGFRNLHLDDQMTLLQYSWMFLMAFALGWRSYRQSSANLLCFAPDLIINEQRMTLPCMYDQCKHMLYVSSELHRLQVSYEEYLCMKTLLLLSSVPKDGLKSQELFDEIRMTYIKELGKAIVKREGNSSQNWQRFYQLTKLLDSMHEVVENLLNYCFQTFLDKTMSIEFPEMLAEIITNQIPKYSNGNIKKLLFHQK
Sequence of Estrogen receptor (Homo sapiens) (P03372 whole entry, looked up): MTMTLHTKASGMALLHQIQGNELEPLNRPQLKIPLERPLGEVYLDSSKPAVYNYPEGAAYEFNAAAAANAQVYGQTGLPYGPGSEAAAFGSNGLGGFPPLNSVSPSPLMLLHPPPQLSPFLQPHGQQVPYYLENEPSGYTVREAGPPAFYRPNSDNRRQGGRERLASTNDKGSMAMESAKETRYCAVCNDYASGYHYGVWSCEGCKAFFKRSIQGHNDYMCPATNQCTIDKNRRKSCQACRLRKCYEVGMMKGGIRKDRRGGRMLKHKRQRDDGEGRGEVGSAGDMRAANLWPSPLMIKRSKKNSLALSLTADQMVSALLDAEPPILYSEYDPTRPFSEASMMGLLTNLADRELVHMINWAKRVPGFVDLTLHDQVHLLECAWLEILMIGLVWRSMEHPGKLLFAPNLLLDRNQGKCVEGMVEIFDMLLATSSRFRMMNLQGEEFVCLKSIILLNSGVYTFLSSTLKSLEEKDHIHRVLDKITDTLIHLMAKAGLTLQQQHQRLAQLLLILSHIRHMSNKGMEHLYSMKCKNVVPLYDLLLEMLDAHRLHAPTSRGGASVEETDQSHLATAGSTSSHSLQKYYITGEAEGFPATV
Sequence of Aromatase (Homo sapiens) (P11511 whole entry, looked up): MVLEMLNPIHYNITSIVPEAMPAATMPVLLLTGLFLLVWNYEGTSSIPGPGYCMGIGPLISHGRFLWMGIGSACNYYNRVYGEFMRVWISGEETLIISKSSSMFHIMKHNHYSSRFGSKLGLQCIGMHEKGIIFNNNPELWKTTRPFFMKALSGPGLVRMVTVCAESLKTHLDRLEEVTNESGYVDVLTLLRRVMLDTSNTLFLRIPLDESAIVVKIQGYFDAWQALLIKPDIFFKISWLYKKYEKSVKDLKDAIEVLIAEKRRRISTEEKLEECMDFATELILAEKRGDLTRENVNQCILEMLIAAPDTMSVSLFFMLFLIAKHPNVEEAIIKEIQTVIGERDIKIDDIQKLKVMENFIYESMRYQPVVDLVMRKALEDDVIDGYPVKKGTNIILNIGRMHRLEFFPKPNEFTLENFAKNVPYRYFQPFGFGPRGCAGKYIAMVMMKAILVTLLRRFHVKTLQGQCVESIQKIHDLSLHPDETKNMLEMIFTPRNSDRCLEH
Sequence of Nuclear receptor subfamily 1 group I member 2 (Rattus norvegicus) (Q9R1A7 whole entry, looked up): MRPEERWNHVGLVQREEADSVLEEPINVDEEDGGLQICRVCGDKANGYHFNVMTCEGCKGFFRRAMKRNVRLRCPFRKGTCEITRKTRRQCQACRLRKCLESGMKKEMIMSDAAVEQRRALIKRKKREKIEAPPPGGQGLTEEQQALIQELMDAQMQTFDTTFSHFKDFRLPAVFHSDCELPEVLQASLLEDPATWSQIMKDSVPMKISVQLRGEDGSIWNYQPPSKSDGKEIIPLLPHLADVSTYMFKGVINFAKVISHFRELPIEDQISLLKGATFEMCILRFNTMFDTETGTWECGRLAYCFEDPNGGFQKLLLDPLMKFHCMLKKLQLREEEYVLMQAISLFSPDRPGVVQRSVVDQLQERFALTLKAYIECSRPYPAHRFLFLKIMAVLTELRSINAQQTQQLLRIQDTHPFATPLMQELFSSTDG
Sequence of Peroxisome proliferator-activated receptor gamma (Homo sapiens) (P37231 whole entry, looked up): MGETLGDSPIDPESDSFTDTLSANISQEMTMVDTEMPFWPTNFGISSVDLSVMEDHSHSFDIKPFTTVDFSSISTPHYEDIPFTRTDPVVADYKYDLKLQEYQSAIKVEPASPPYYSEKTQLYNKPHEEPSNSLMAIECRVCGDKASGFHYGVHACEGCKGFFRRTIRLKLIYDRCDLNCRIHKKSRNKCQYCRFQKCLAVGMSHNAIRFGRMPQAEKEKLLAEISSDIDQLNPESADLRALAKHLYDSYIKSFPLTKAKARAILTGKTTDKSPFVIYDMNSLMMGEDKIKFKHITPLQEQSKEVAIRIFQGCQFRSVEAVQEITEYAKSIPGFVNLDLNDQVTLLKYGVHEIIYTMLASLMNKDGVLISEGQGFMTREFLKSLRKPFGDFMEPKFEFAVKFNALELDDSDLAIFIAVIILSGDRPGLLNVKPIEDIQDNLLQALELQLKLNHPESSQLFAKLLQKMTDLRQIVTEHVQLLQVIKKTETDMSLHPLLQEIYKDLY
Sequence of Aryl hydrocarbon receptor (Homo sapiens) (P35869 whole entry, looked up): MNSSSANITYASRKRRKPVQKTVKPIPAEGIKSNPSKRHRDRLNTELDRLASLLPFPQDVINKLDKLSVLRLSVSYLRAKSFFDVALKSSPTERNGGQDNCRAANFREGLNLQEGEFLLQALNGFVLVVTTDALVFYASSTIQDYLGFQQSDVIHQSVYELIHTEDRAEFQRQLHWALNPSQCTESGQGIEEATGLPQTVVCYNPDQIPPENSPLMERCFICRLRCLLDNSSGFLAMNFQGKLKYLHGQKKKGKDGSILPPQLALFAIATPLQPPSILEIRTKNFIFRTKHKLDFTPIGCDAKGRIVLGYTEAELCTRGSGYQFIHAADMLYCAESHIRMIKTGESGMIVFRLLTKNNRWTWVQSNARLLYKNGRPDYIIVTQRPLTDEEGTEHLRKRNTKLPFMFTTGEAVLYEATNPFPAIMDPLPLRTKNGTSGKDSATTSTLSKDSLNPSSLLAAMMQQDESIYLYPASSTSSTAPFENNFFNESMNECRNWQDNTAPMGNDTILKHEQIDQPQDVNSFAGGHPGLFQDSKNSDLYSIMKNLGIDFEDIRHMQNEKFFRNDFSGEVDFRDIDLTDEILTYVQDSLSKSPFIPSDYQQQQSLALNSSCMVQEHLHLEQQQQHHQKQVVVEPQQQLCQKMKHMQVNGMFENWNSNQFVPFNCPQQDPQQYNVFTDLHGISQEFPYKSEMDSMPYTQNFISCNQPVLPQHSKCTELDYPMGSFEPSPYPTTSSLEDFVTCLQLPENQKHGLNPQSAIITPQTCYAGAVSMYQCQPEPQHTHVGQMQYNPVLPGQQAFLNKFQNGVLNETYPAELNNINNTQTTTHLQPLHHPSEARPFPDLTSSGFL

C[N+]1([O-])[C@@H]2CC[C@H]1CC(OC(=O)C(CO)c1ccccc1)C2 (some centres not stated)
inactive: Potency [1] | Potency [2] | Potency [3] | Potency [4] | Potency [5] | outcome [6] | Potency [7] | Potency [8] | Potency [9] | Potency [10] | outcome [11] | outcome [12] | Potency [13] | Potency [14] | Potency [15] | Potency [16] | Potency [17] | Potency [18] | Potency [19] | Potency [20] | Potency [21] | Potency [22] | Potency [23] | Potency [24] | Potency [25] | Potency [26] | Potency [27] | Potency [28] | Potency [29] | Potency [30] | Potency [31] | Potency [32] | Potency [33] | Potency [34] | max activation [35] -0.187% and -0.592% | Potency [36] | Potency [37]
